# Values joined by “and” are separate entries in the source; they are usually repeats but may differ in a detail not shown here. Equal values may be shown once. Records with an inconclusive call do not appear. Where a structure was tested more than once in an assay, its records may differ in their call. Active and inactive are the calls of the source. The calls were made as follows: active = hit-call score of the fitted dose curve at least 0.9, where 1 is the maximum; inconclusive = response in the unintended direction; inactive = score below 0.9.
# Biological target: Cellular tumor antigen p53 (Homo sapiens) (UniProt P04637)
# Sequence (P04637 whole entry, looked up): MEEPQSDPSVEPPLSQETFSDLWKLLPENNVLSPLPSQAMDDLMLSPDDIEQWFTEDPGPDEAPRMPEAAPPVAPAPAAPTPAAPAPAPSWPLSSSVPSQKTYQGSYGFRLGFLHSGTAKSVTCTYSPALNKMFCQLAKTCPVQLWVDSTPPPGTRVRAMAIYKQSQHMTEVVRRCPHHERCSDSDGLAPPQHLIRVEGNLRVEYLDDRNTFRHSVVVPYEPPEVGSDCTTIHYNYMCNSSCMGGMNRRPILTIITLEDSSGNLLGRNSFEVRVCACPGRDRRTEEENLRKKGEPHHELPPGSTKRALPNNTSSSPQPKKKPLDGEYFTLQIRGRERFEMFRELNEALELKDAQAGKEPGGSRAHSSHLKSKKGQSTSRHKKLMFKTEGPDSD
# Test: TOX21_p53_BLA_p5_ratio: Tox21 HCT-116 p53 Agonism Beta-lactamase Assay, Ratio, Phase 5 (AID 2283599)
# Description: TOX21_p53_BLA_p5 is a cell-based, single-readout assay that uses HCT116, a human intestinal cell line, […] in a 1536-well plate.TOX21_p53_BLA_p5_ratio is an assay readout measuring reporter gene via receptor activity and designed using inducible reporter (beta lactamase induction) detected with GAL4 b-lactamase reporter gene. The signal is derived from the ratio of cleaved (ch2) to uncleaved (ch1) reporter gene substrate used as the measure of target activity.Data from the assay component TOX21_p53_BLA_p5_ratio was analyzed into 1 assay endpoint. This assay endpoint, TOX21_p53_BLA_p5_ratio, was analyzed in the positive analysis fitting direction relative to DMSO as the negative control and baseline of activity. Using a type of inducible reporter, gain-of-signal activity can be used to understand changes in the reporter gene as they relate to the gene TP53. Furthermore, this assay endpoint can be referred to as a primary readout, because this assay has produced multiple assay endpoints and this ratio serves a reporter gene function to understand target activity. To generalize the intended target to other relatable targets, this assay endpoint is annotated to the DNA binding intended target family, where the subfamily is tumor suppressor.
# Thawing Method: Place 14 mL of pre-warmed thaw medium into a 15 mL of conical tub. Remove the vial of cells to be thawed from liquid nitrogen and thaw rapidly by placing at 37C in a water bath with gentle agitation for 1-2 minutes. Decontaminate the vial by wiping with 70% ethanol before opening in a biological safety cabinet. Transfer the vial contents drop-wise into 14 mL of thaw medium in a sterile 15-mL conical tub. Centrifuge cells at 900 rpm for 4 minutes and resuspend in thaw medium. Transfer contents to the T75 tissue culture flask containing Thaw Medium and place flask in a humidified 37C/5% CO2 incubator. Switch to growth medium at first passage.Propagation Method: Aspirate medium, rinse once in DPBS, add 0.25% Trypsin/EDTA and swirl to coat the cell evenly. Add an equal volume of Growth Medium to inactivate Trypsin after 2-3 minutes incubation at 37C. Centrifuge cells at 900 rpm for 4 minutes and resuspend in growth medium. Cell should be passage or fed at least twice a week.Assay Protocol: Harvest cells from culture in growth medium and resuspend in assay medium. 2.2 Dispense 4000 cells/5 uL/well into 1536-well black/clear bottom plates using a Multidrop dispenser. After the cells were incubated at 37C for 5 hours, 23 nL of compounds dissolved in DMSO were transferred to the assay plate by a PinTool resulting in a 217-fold dilution. Incubate the plates for 16 hours at 37C, 5% CO2. Add 1 uL of 6X LiveBLAzer FRET B/G (CCF4-AM) Substrate Mixture to each well using a BioRAPTR dispenser and incubate the plates at room temperature for 2 hours. Measure fluorescence intensity at 460 and 530 nm emission and 405 nm excitation by an Envision detector. Data is expressed as the ratio of 460nm/530nm emissions. Add 4 uL of Cell-titer Glo to each well using BioRAPTR and incubate the plates at room temperature for 2 hours. Measure fluorescence intensity by a VewLux plate reader.
SMILES,outcome,AC50
NC(=Nc1ccccc1)Nc1ccccc1,inactive,
CCCCCCCCCCCCCCOS(=O)(=O)O,,80.7 µM (active)
CCc1nc(N)nc(N)c1-c1ccc(Cl)cc1,inactive,
CCCCCCC(CCCCCCCCCCC(=O)OCC(COC(C)=O)OC(C)=O)OC(C)=O (stereo not given),inactive,
CCCCC(CC)COP(=O)(OCC(CC)CCCC)OCC(CC)CCCC (stereo not given),inactive,
Oc1ccc(O)cc1,inactive,
NCCOCCOCCN,inactive,
CN(C)CCCN1c2ccccc2Sc2ccc(Cl)cc21,inactive,
Cc1cc(Cc2ccc(N)c(C)c2)ccc1N,inactive,
Cc1cc(SC2=C(O)C[C@@](CCc3ccc(N)cc3)(C(C)C)OC2=O)c(C(C)(C)C)cc1CO,inactive,
CCCC[C@H]1CN(CC2CCOCC2)C(=O)OC12CCN(C1(C)CCN(C(=O)c3c(C)ncnc3C)CC1)CC2,inactive,
CN(C)C(=O)NC1(c2ccccc2)CCN(CC[C@@]2(c3ccc(F)c(F)c3)CN(C(=O)c3ccccc3)CCO2)CC1,inactive,
CC1=C(C)S(=O)(=O)CCS1(=O)=O,inactive,
COC(=O)CCC(=O)OC,inactive,
COC(=O)CCCC(=O)OC,inactive,
CC1(C)C(=O)NC(=O)N1CO,inactive,
Cc1c(C)c2c(c(C)c1O)CCC(C)(COc1ccc(CC3SC(=O)NC3=O)cc1)O2 (stereo not given),,56.1 µM (active) and 34.1 µM (active)
COC(=O)[C@H]1[C@H]2C[C@@H]3c4[nH]c5cc(OC)ccc5c4CCN3C[C@H]2C[C@@H](OC(=O)c2cc(OC)c(OC)c(OC)c2)[C@@H]1OC,inactive,
COc1ccc(OC(F)(F)F)cc1CN[C@H]1CCCN[C@H]1c1ccccc1,inactive,
Oc1ccccc1O,inactive,

SMILES,outcome,AC50
C=CCCCCCCCCCCCC,inactive,
Cc1ccc(C(C)(C)C)c(O)c1,inactive,
S=c1[nH]c2ccccc2s1,inactive,
OCC(CO)n1cnc(-c2ccc(F)cc2)c1-c1ccnc(Oc2ccccc2)n1,inactive,
CCCCc1nc2cccnc2n1Cc1ccc(-c2ccccc2-c2nnn[nH]2)cc1,inactive,
O=C1O[C@H]([C@H](O)CO)C(O)=C1O,inactive,
CC(=O)S[C@H](C(=O)N[C@H]1Cc2ccccc2[C@H]2CCC[C@@H](C(=O)O)N2C1=O)C(C)C,inactive,
O=C1OC(c2ccc(O)cc2)(c2ccc(O)cc2)c2ccccc21,inactive,
Nc1nc(Cl)nc2c1ncn2[C@H]1C[C@H](O)[C@@H](CO)O1,,455 nM (active) and 793 nM (active)
c1ccc2occc2c1,inactive,
COc1ccc(C(=O)Nc2nc3ccccc3c(NCc3ccccc3)c2C#N)cc1,,63.1 µM (active)
O=C(O)CN(CC(=O)O)CC(=O)O,inactive,
CC(C)(C)c1ccccc1,inactive,
O=C(O)c1[nH]n(-c2ccc(S(=O)(=O)O)cc2)c(=O)c1N=Nc1ccc(S(=O)(=O)O)cc1,inactive,6.52e-05 µM (active)
O=C1c2c(O)cccc2Cc2cccc(O)c21,inactive,
CCCCC(CC)CO (stereo not given),inactive,
CCOCCOCCO,inactive,
CCC(C)N(C)C(=O)c1cc2ccccc2c(-c2ccccc2Cl)n1 (stereo not given),inactive,
C=CCc1ccc(OC)c(OC)c1,inactive,
